The structures appear in SMILES notation. Compounds without any hit were thinned out: in the full panel of roughly 83,000, 20% have a hit.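 The endpoint reported here, percent growth, reads 100 for growth as untreated, 0 for no net growth and -100 for all cells dead.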 Unmarked numbers belong to inactive results. Active and inactive are the calls of the source. Rule for the calls: active = growth percent below 10; inactive = the rest.

The subject of the first experiment is TK-10 renal. In words: NCI-60 one-dose screen, 48 h (100 = growth as untreated, 0 = no growth, -100 = all killed). The conditions noted are these: 10 µM unless noted.
Take `Oc1c(Cl)cc(Cl)c2ccc(Cn3cc(-c4ccc(C(F)(F)F)cc4)nn3)nc12`: the growth was 97.3%.
Still for that read-out and setting: for `O=C(NCCCCNC(=O)OCc1ccc2c(Cl)cc(Cl)c(O)c2n1)OCc1ccc2c(Cl)cc(Cl)c(O)c2n1` the value was 61.3%; for `CCN(CC)CCNC(=O)c1cn2ncnc(Oc3ccc(NC(=O)Nc4ccc(Cl)c(C(F)(F)F)c4)c(F)c3)c2c1C`, 27.8%.

The next experiment relates to ACHN renal. Described as above. The note with it: 10 µM unless noted.
Consider `COc1cc(OC)cc(C2=C3CC[C@@H]4[C@H](CC[C@]5(C)C(=O)CC[C@@H]45)C3=CC3C(O)c4cccnc4N4C(=O)COC234)c1` (some centres not stated), for which the growth is 102%.
For `CC(=O)Cc1nsc(NC(=O)c2cc(-c3cc(Cl)cc(Cl)c3)oc2C)n1`, the growth is 105%.
The same measure, in the same setting: the value for `CCOC(=O)c1cn2ncnc(Oc3ccc(NC(=O)NC4CCCCC4)c(Cl)c3)c2c1C` was 61.5%; that for `Cc1nnc(NC(=O)c2nc(S(=O)(=O)Cc3ccc(F)cc3)ncc2Cl)s1` was 96.5%; that for `C#CCOc1ccc2ncnc(Nc3ccc(NC(=O)CCl)cc3)c2c1` was -51.2% (active).
The same measure, in the same setting: the value for `CCOC(=O)C#Cc1c(C(=O)OCC)nnn1[C@@H]1O[C@H](CO)[C@H]2OC3(CCCCC3)O[C@H]21` was -53% (active); that for `C/C(=N/O)c1ccc(F)cc1` was -10.4% (active).
Take `CCOC(=O)Cn1c(O)c(N=Nc2ccc(S(N)(=O)=O)cc2)c2cc(Br)ccc21`: the growth is 84.8%.
As for `Cc1nc(N2CCOCC2)sc1S(N)(=O)=O`, the growth was 100%.
As to `COc1ccc(OC)c(C(=O)/C=C/c2cc3c(c(OC)c2OC)OCO3)c1`, the growth was 68%.
For `O=c1oc2ccccc2cc1C1=NN=C(SCc2ccccc2)SC1`, the growth was 96.9%.
Still for that read-out and setting: the value for `COc1ccc(C(=S)N2CCN(c3ccccc3Cl)CC2)cc1OC` was 97.2%; that for `Cc1ccc(/C=C2\CN(C(=O)OC(C)(C)C)C/C(=C\c3ccc(C)cc3)C2=O)cc1` was 20.3%; that for `O=C(Nc1nn(-c2ccc(Cl)cc2Cl)nc1-c1ccccc1)c1ccccc1` was 94.8%.
The same measure, in the same setting: for `CCN(CC)c1ccc(/C=C/C(=O)c2ccc(Nc3nc(Nc4ccccc4)nc(Nc4ccccc4)n3)cc2)cc1` the value was 49.1%; for `COC(=O)[C@H]1CCCN1C[C@@H](O)CN1C(=O)/C(=C\c2cc(OC)c(OC)c(OC)c2)c2ccccc21`, 105%; for `CN(C)c1ccc(Nc2cc(-c3cccc(OC(F)(F)F)c3)nc3ccc(N4CCCC4)cc23)cc1`, 97.6%.
On to `O=C(Nc1cc(Cl)ccc1O)c1ccc(Nc2ccnc(C(F)(F)F)c2)cc1`, for which the growth was 23.7%.
On to `COc1cc(OC)c2sc(-c3ccc(-n4cncc4-c4ccc(OC)c(OC)c4)cc3)nc2c1`, for which the growth is 38.7%.
The same measure, in the same setting: the value for `O=C1c2cccnc2C(=O)c2c1c(C(=O)NCCCN1CCCCC1)c1ccccn21` was -45.2% (active); that for `CCOC(=O)c1ccc2[nH]c(O)c(C(=Nc3ccc(N(C)C(=O)CN4CCN(C)CC4)cc3)c3ccccc3)c2c1` was 2.92% (active); that for `CCN1C(=O)N(CC)C2C1NN=c1s/c(=C\c3cccc([N+](=O)[O-])c3)c(=O)n12` (configuration not stated) was 32.9%.
Same read-out and setting: for `CC1=C(Nc2ccc(N3CCN(C)CC3)cc2)C(=O)c2cncnc2C1=O` the value was 6.25% (active).
On to `O=C1Nc2ccc(Br)cc2/C1=N/c1n[nH]c(=S)s1`, for which the growth is 96.3%.
As for `CCN(c1ccc(Cl)cc1)c1nc(-c2ccc([N+](=O)[O-])cc2)cs1`, the growth was 95.9%.
Regarding `C=C(C)[C@@H]1CC[C@]2(C)[C@H](CC=C3[C@@H]4[C@H](C)[C@@H](C)CC[C@]4(CO)CC[C@]32C)[C@@]1(C)CCCN`, the growth was 63.4%.
For `O=C(/C=C(/C=C/c1cccc2[nH]ccc12)OB(F)F)/C=C/c1cccc2[nH]ccc12`, the growth is -70.3% (active).
Same read-out and setting: the value for `CCN1CC(=O)N(/N=C2\C(=O)Nc3ccccc32)C1=S` was 76.9%; that for `CCN1CCN(c2cc(C(=O)Nc3nc(-c4cc(OC)c(OC)c(OC)c4)cs3)cc(C(F)(F)F)c2)CC1` was 73.2%.
The same measure, in the same setting: the value for `COc1ccc(-c2nc(/C=C3\SC(=NCc4ccccc4)NC3=O)c3ccccn23)cc1` was -28.3% (active); that for `CCOC(=O)C(=Cc1cccc(Br)c1)C(=O)OCC` was 27.7%.
Regarding `N#CC1=C(N)Oc2c(sc3c(F)cccc23)C1c1ccc(F)cc1` (configuration not stated), the growth is 46.6%.
On the same count and under the same terms, for `CCOc1nc(-c2ccccc2)cc2c(O)c(C(=O)NN)[nH]c(=O)c12` the value was 107%; for `O=C1c2cccc(NCCN=Cc3cc(O)ccc3O)c2C(=O)c2c(NCCN=Cc3cc(O)ccc3O)cccc21`, 0.31% (active).

The record behind these values is PubChem BioAssay (NCI).
